Test results from PubChem BioAssay (NCI).
This is part of a sample that, as a whole, favours compounds with a hit. Of some 83,000 tested, about 20% had one in any assay.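 Activity criterion: percent growth below 10, measured after cells in 96-well plates were exposed to a single compound concentration for 48 hours.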 Calls of active or inactive are those of the source.

How the values were obtained:
Experiment in all cases: NCI-60 one-dose screen, 48 h (100 = growth as untreated, 0 = no growth, -100 = all killed)
T-47D breast = conditions: 10 µM
BT-549 breast = conditions: 10 µM unless noted
MDA-MB-435 melanoma = conditions: 10 µM unless noted
SW-620 colon = conditions: 10 µM unless noted
MCF7 breast = conditions: 10 µM unless noted
HCT-116 colon = conditions: 10 µM unless noted
HCC-2998 colon = conditions: 10 µM unless noted
KM12 colon = conditions: 10 µM unless noted

Measured: growth

Brc1ccc(SCN(CSc2ccc(Br)cc2)Cc2ccccc2)cc1
inactive: T-47D breast 84.7% | MDA-MB-435 melanoma 75.8% | SW-620 colon 102% | MCF7 breast 66.2% | HCT-116 colon 57.8% | HCC-2998 colon 113% | KM12 colon 43.2%
active: BT-549 breast -15.2%

O=C1c2ccccc2C(=O)c2c(Nc3ccc(CCO)cc3)ccc(O)c21
inactive: T-47D breast 33.2% | BT-549 breast 53.3% | MDA-MB-435 melanoma 88.4% | SW-620 colon 65.8% | MCF7 breast 33.7% | HCT-116 colon 68.6% | HCC-2998 colon 66.8% | KM12 colon 76.2%

COc1nc2c(cc1S(=O)(=O)c1ccccc1)CCc1c-2cnn1-c1ccccc1Cl
inactive: T-47D breast 26.5% | BT-549 breast 51.8% | MDA-MB-435 melanoma 65.7% | SW-620 colon 79.1% | MCF7 breast 42.2% | HCT-116 colon 48.4% | HCC-2998 colon 77.7% | KM12 colon 49.7%

Nc1nc(N)c(N=Nc2c(Br)cc(S(N)(=O)=O)cc2Br)c(N)n1
inactive: T-47D breast 88.6% | BT-549 breast 100% | MDA-MB-435 melanoma 48.3% | SW-620 colon 98% | MCF7 breast 68.6% | HCT-116 colon 103% | HCC-2998 colon 100% | KM12 colon 61.3%

C=CCCCCCCCCC(=O)[O-].C=CCCCCCCCCC(=O)[O-].[Zn+2]
inactive: T-47D breast 112%

CC(C)(C)CC(C)(C)N(CSc1ccc(Cl)cc1)CSc1ccc(Cl)cc1
active: BT-549 breast -52.4%
inactive: T-47D breast 63.2% | MDA-MB-435 melanoma 46.3% | SW-620 colon 35.9% | MCF7 breast 31.4% | HCT-116 colon 25.5% | HCC-2998 colon 65.3% | KM12 colon 33.5%

O=C(CCCCCCC(=O)Nc1ccc2c(c1)/C(=C/c1ccc[nH]1)C(=O)N2)NO
active: T-47D breast -0.107% | MDA-MB-435 melanoma -1.97% | SW-620 colon -27% | HCT-116 colon -36.8% | HCC-2998 colon 3.74% | KM12 colon -14.4%
inactive: BT-549 breast 29.7% | MCF7 breast 17.2%

CCCCCCCCCCCCCCNc1nc(CO)ncc1-c1ccc(C(F)(F)F)cc1
inactive: T-47D breast 95.6% | BT-549 breast 110% | MDA-MB-435 melanoma 102% | SW-620 colon 103% | MCF7 breast 96.2% | HCT-116 colon 94.1% | HCC-2998 colon 99.4% | KM12 colon 99.4%

O=c1nc(NO)[nH]c(=O)n1Cc1ccc(F)cc1
inactive: T-47D breast 97% | BT-549 breast 102% | MDA-MB-435 melanoma 103% | SW-620 colon 101% | MCF7 breast 94.3% | HCT-116 colon 102% | HCC-2998 colon 114% | KM12 colon 109%

O=C(Nc1ccc(F)cc1)c1ccc(C(=O)Nc2ccc(F)cc2)cc1
inactive: T-47D breast 99.1% | BT-549 breast 112% | MDA-MB-435 melanoma 101% | SW-620 colon 109% | MCF7 breast 95.9% | HCT-116 colon 96.2% | HCC-2998 colon 111% | KM12 colon 108%

CC1(C)CC(=O)C2=C(C1)Nc1cc3c(cc1C2c1ccc(F)cc1)OCO3 (centres undefined)
inactive: T-47D breast 85.3% | BT-549 breast 110% | MDA-MB-435 melanoma 102% | SW-620 colon 104% | MCF7 breast 90.6% | HCT-116 colon 96.7% | HCC-2998 colon 102% | KM12 colon 99.3%

CCOC(=O)C1=C(C)N2C(=NC3=C(CCCC/C3=C\c3cc(OC)c(OC)c(OC)c3)C2c2cc(OC)c(OC)c(OC)c2)S1 (centres undefined)
inactive: T-47D breast 45.9% | BT-549 breast 55.1% | MDA-MB-435 melanoma 68.4% | SW-620 colon 82.5% | MCF7 breast 60.9% | HCT-116 colon 68% | HCC-2998 colon 85% | KM12 colon 67.5%

c1ccc(-c2nc(N3CCOCC3)c3c4c(sc3n2)CCCCCC4)nc1
active: MCF7 breast 3.9%
inactive: T-47D breast 17.8% | BT-549 breast 58.3% | MDA-MB-435 melanoma 61.9% | SW-620 colon 86.9% | HCT-116 colon 27.7% | HCC-2998 colon 72.7% | KM12 colon 44.7%

CCCCC(=O)N/N=C/c1cc(I)cc(I)c1O
inactive: T-47D breast 52.1% | BT-549 breast 55.2% | MDA-MB-435 melanoma 56.7% | SW-620 colon 54.6% | MCF7 breast 41.5% | HCT-116 colon 15.1% | HCC-2998 colon 66.5% | KM12 colon 53.2%

O=C1C(Br)=C(c2ccccc2)C(=O)C(Br)=C1c1ccccc1
inactive: T-47D breast 73.4% | BT-549 breast 97.7% | MDA-MB-435 melanoma 91.4% | SW-620 colon 94.2% | MCF7 breast 92.6% | HCT-116 colon 90.3% | HCC-2998 colon 98.2% | KM12 colon 102%

O=C(C[Si](CC(=O)c1cccc(C(F)(F)F)c1)CC(=O)c1cccc(C(F)(F)F)c1)c1cccc(C(F)(F)F)c1
inactive: T-47D breast 98.7% | BT-549 breast 87.2% | MDA-MB-435 melanoma 26% | SW-620 colon 35% | MCF7 breast 86.3% | HCT-116 colon 23.5% | HCC-2998 colon 83.6%

O=C(O)C[C@H](O)C[C@H](O)/C=C/c1c(C2CC2)nc2ccccc2c1-c1ccc(F)cc1
inactive: T-47D breast 95.9% | BT-549 breast 75.1% | MDA-MB-435 melanoma 93.9% | SW-620 colon 83.3% | MCF7 breast 96.3% | HCT-116 colon 63.3% | HCC-2998 colon 99% | KM12 colon 102%

Cc1cc(O)cc2c1[C@H]1CC[C@]3(C)[C@@H](O)CC[C@H]3[C@@H]1C=C2
inactive: T-47D breast 96.5% | BT-549 breast 100% | SW-620 colon 72% | MCF7 breast 109% | HCT-116 colon 86.6% | HCC-2998 colon 48.4% | KM12 colon 102%
active: MDA-MB-435 melanoma 7.81%

C[C@@H](Oc1cc(-c2cnn(C3CC4(CCNCC4)C3)c2)cnc1N)c1c(F)ccc(Cl)c1Cl
inactive: BT-549 breast 58.6%
active: T-47D breast -27.9% | MDA-MB-435 melanoma -70.4% | SW-620 colon -46% | MCF7 breast -34.6% | HCT-116 colon -22.5% | HCC-2998 colon 6.25%

O=C1NC(=S)S/C1=C\c1cccc([N+](=O)[O-])c1
inactive: T-47D breast 90.2% | BT-549 breast 81.2% | MDA-MB-435 melanoma 93.7% | SW-620 colon 115% | MCF7 breast 87.8% | HCT-116 colon 93.2% | HCC-2998 colon 87.4% | KM12 colon 103%

COc1ccccc1-n1c(SCc2cc(OC)c(OC)c(OC)c2)nc2ccc(Cl)cc2c1=O
inactive: T-47D breast 43.9% | BT-549 breast 39.5% | SW-620 colon 16.9% | MCF7 breast 15.6% | HCT-116 colon 21.1% | HCC-2998 colon 56.9% | KM12 colon 16.4%
active: MDA-MB-435 melanoma -34.2%

Cc1nn(-c2ccccc2)c2nc3nc4c(c(N)c3c(-c3ccc(Cl)cc3)c12)CCC4
inactive: T-47D breast 102% | BT-549 breast 114% | MDA-MB-435 melanoma 95.1% | SW-620 colon 50.8% | MCF7 breast 87.5% | HCT-116 colon 58.2% | HCC-2998 colon 109% | KM12 colon 96.6%

CC(C)N1CCN(c2ccc(OC[C@H]3CO[C@](Cn4cncn4)(c4ccc(Cl)cc4Cl)O3)cc2)CC1
inactive: T-47D breast 105% | BT-549 breast 84.4% | MDA-MB-435 melanoma 69.7% | SW-620 colon 98.4% | MCF7 breast 95% | HCT-116 colon 77.7% | HCC-2998 colon 104% | KM12 colon 95.4%

C[C@@H](Oc1cc(-c2cnn(C3CC4(CCCNC4)C3)c2)cnc1N)c1c(Cl)ccc(F)c1Cl (some centres undefined)
inactive: T-47D breast 20.4% | BT-549 breast 73.4% | MDA-MB-435 melanoma 12.6% | HCC-2998 colon 15.3%
active: SW-620 colon -4.07% | MCF7 breast -14.5% | HCT-116 colon -11.8%

CCOC(=O)C(CC(c1ccccc1)N1CCCCC1)[N+](=O)[O-] (centres undefined)
inactive: T-47D breast 59.1% | BT-549 breast 94.8% | MDA-MB-435 melanoma 93.7% | SW-620 colon 84.9% | MCF7 breast 63.3% | HCT-116 colon 54.8% | HCC-2998 colon 108% | KM12 colon 37.8%

O=C(O)CCN1CCN(c2cccc(Cl)c2)CC1
inactive: T-47D breast 98.3% | BT-549 breast 104% | MDA-MB-435 melanoma 93.1% | SW-620 colon 107% | MCF7 breast 86.1% | HCT-116 colon 102% | HCC-2998 colon 114% | KM12 colon 114%

O=c1oc2ccccc2cc1-c1csc(N=Nc2c(O)[nH]c3ccc(Cl)cc23)n1
inactive: T-47D breast 98.8% | BT-549 breast 99% | MDA-MB-435 melanoma 98.9% | SW-620 colon 103% | MCF7 breast 93.5% | HCT-116 colon 107% | HCC-2998 colon 104% | KM12 colon 108%

Cc1ccc(C(=O)O[C@H](C(=O)O)[C@H](OC(=O)c2ccc(C)cc2)C(=O)O)cc1
inactive: T-47D breast 93.6%

C1CCC([PH+](C2CCCCC2)C2CCCCC2[PH+](C2CCCCC2)C2CCCCC2)CC1.O=C(C1[CH-]CCCC1)C1CCCC[N-]1.[Au] (centres undefined)
inactive: T-47D breast 10.3%

Cc1cccc2c(=O)c3c(sc12)c(NCCCN)nc1ccccc13
active: MDA-MB-435 melanoma -75.4% | SW-620 colon -72% | MCF7 breast -78.9% | HCT-116 colon -92% | HCC-2998 colon -30.9% | KM12 colon -64.4%
inactive: T-47D breast 43.9% | BT-549 breast 65.9%

COc1ccc(S(=O)(=O)ON=C2C=C(C)C(=O)C(C)=C2)cc1
inactive: T-47D breast 40.3% | BT-549 breast 97.7% | MDA-MB-435 melanoma 18.1% | SW-620 colon 60.7% | MCF7 breast 64% | HCT-116 colon 44.9% | HCC-2998 colon 112% | KM12 colon 97.6%
